Reference: PubChem BioAssay (NCI)
The panel holds about 83,000 compounds, 20% with a hit somewhere; the sample as a whole holds those more often.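 Activity criterion: percent growth below 10, measured after cells in 96-well plates were exposed to a single compound concentration for 48 hours.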 Values without a mark were called inactive. Active and inactive are the calls of the source.

Tested on: COLO 205 colon
Assay: NCI-60 one-dose screen, 48 h (100 = growth as untreated, 0 = no growth, -100 = all killed)
Details: 10 µM unless noted

Row | Compound | growth
1 | O=C(/C=C/c1ccc2ccccc2c1)Nc1ncc(Cc2ccccc2)s1 | 55.8%
2 | O=C1c2cc3c(cc2-c2c1c1ccc(F)cc1c(=O)n2CCCN1CCOCC1)OCO3 | 55.1%
3 | C=C1CC[C@@H](C(=O)OC)Cc2nc(C)ccc21 | 117%
4 | CCN1CCN(C(=O)[C@]23CCC(C)(C)C[C@@H]2C2=CC[C@@H]4[C@@]5(C)C/C(=C/c6cccnc6)C(=O)C(C)(C)[C@@H]5CC[C@@]4(C)[C@]2(C)CC3)CC1 | 25.9%
5 | Nc1c(C(=O)Nc2cccc3ccccc23)sc2nc3c(cc12)CCCC3 | -3.36% (active)
6 | CC(C)(C)c1cc(-n2c(-c3ccc(Cl)cc3)nc3cc(C(=O)Nc4ccc(Cl)cc4)ccc32)n[nH]1 | 51.8%
7 | Fc1ccc(Nc2nnc(-c3ccc(Cl)cc3)o2)cc1 | 94.2%
8 | O=C1/C(=C\c2ccc(Br)o2)SC(=S)N1CCc1ccc(O)cc1 | 97.8%
9 | CC(=O)c1c(C)[nH]c(-c2nc3ccc(N4CCN(C)CC4)cc3[nH]2)c1-c1ccc2c(c1)OCCO2 | 12.7%
10 | COc1ccc2[nH]c(-c3ccc(Cl)cc3)cc(=O)c2c1 | 105%
11 | CCC1C(=O)COC1=O (stereo unspecified) | 100%
12 | COc1ccc(O)c(-c2cc(-c3ccc(Cl)cc3)c(C#N)c(=O)[nH]2)c1 | 95.2%
13 | C=C(C)[C@@H]1CC[C@]2(C)[C@H](CC[C@@H]3[C@H]4[C@H]5OC[C@@]4(CCC5(C)C)CC[C@]32C)[C@@]1(C)CCCN | -58.2% (active)
14 | CN1CCN(CCOc2ccc(-c3cnc4c(-c5cccc(F)c5)cnn4c3)cc2)CC1 | 32.4%
15 | Cc1cc(N(CCNc2ccnc3cc(Cl)ccc23)Cc2ccco2)nc(Cl)n1 | -53.5% (active)
16 | COc1ccc(CCN2C(=O)C(C)(C)SC2=S)cc1OC | 111%
17 | Cc1cc2nc3c4cc(O)ccc4n(CCN(C)C)c3nc2cc1C | -40.6% (active)
18 | CCCCC(=O)OC1CCCCC1C (stereo unspecified) | 100%
19 | COc1ccc2c(c1)c(-c1nc(-c3c[nH]c4ncccc34)cs1)cn2CCCN1CCCCC1 | -74.9% (active)

Row | Compound | growth
20 | CC(=O)c1c(C)[nH]c(-c2nc3ccc(N4CCN(C)CC4)cc3[nH]2)c1-c1ccc(OCC2CCOCC2)cc1 | 3.57% (active)
21 | Cc1nc([P+](c2ccccc2)(c2ccccc2)c2ccccc2)c(Sc2sc(-c3ccccc3)nc2[P+](c2ccccc2)(c2ccccc2)c2ccccc2)o1 | -43.4% (active)
22 | NNC(=O)c1nc2ccccc2[nH]1 | 103%
23 | O=P(O)(c1ccccc1)c1ccccc1I | 107%
24 | COc1ccc(OC)c(-c2c(C#N)c(-c3ccco3)nc3c2c(-c2ccccc2)nn3-c2ccccc2)c1 | 119%
25 | CNC(=O)c1cc(Oc2ccc3nc(NC(=O)Nc4ccc(Cl)cc4)sc3c2)ccn1 | 79.4%
26 | Clc1cc(Cl)cc(Nc2ccc3c(OCCCN4CCOCC4)cccc3n2)c1 | -53.4% (active)
27 | N#CC1=C(N)Oc2c(c(N)nn2-c2ccccc2)C1c1ccc(Cl)cc1Cl (stereo unspecified) | 120%
28 | CC(C)(C)c1ccc(OCCCCCCCN2CCNCC2)cc1 | -60.9% (active)
29 | Cc1cc(Cl)nc(N(CCCNc2ccnc3cc(Cl)ccc23)Cc2ccco2)n1 | -54.5% (active)
30 | CC1(C)NCCC[C@]2(C)[C@H]3CC[C@@H]4[C@H]5[C@H](C(=O)/C=C/c6ccccn6)CC[C@]5(CO)CC[C@@]4(C)[C@]3(C)CC[C@@H]12 | -74.3% (active)
31 | NCCNc1nc(-c2ccccc2)nc2nc(-c3ccccc3)oc12 | 87.4%
32 | COc1cnc2c(c1)C(=O)c1c-2n(CCCNC(C)C)c(=O)c2cc([N+](=O)[O-])ccc12 | -74.3% (active)
33 | COc1cnc2c(c1)C(=O)c1c-2n(CCCNC2=NCCS2)c(=O)c2cc([N+](=O)[O-])ccc12 | -67.1% (active)
34 | CCC(c1ccc(OC)cc1)C(CC)c1ccc(O)c(CN2CCCCC2)c1 (stereo unspecified) | -12.9% (active)
35 | COc1cc2nc(Cl)nc(Nc3cccc(C(=O)/C=C/c4ccccc4)c3)c2cc1OC | 62.9%
36 | CC1(C)C(=O)/C(=C\c2ccco2)C[C@]2(C)[C@H]3CC[C@@H]4[C@@H](C(=O)/C=C/c5ccco5)CC[C@@]4(C)[C@]3(C)CC[C@@H]12 | -80.2% (active)
37 | CCCC1CCCCN1C(=O)OCC(C)C (stereo unspecified) | 99.7%
38 | Cc1ccc(-c2nn(Cc3cn(-c4cc(C)nc5ccccc45)nn3)c3ncnc(N)c23)cc1 | 54.7%

Tested on: DU-145 prostate
Assay: as above
Details: 10 µM unless noted

Row | Compound | growth
39 | O=C(/C=C/c1ccc2ccccc2c1)Nc1ncc(Cc2ccccc2)s1 | 70.4%
40 | O=C1c2cc3c(cc2-c2c1c1ccc(F)cc1c(=O)n2CCCN1CCOCC1)OCO3 | 28.4%
41 | C=C1CC[C@@H](C(=O)OC)Cc2nc(C)ccc21 | 119%
42 | CCN1CCN(C(=O)[C@]23CCC(C)(C)C[C@@H]2C2=CC[C@@H]4[C@@]5(C)C/C(=C/c6cccnc6)C(=O)C(C)(C)[C@@H]5CC[C@@]4(C)[C@]2(C)CC3)CC1 | 50%
43 | Nc1c(C(=O)Nc2cccc3ccccc23)sc2nc3c(cc12)CCCC3 | 19.3%
44 | CC(C)(C)c1cc(-n2c(-c3ccc(Cl)cc3)nc3cc(C(=O)Nc4ccc(Cl)cc4)ccc32)n[nH]1 | 79.8%
45 | Fc1ccc(Nc2nnc(-c3ccc(Cl)cc3)o2)cc1 | 107%
46 | O=C1/C(=C\c2ccc(Br)o2)SC(=S)N1CCc1ccc(O)cc1 | 43%
47 | CC(=O)c1c(C)[nH]c(-c2nc3ccc(N4CCN(C)CC4)cc3[nH]2)c1-c1ccc2c(c1)OCCO2 | 74.3%
48 | COc1ccc2[nH]c(-c3ccc(Cl)cc3)cc(=O)c2c1 | 105%
49 | CCC1C(=O)COC1=O (stereo unspecified) | 108%
50 | COc1ccc(O)c(-c2cc(-c3ccc(Cl)cc3)c(C#N)c(=O)[nH]2)c1 | 102%
51 | C=C(C)[C@@H]1CC[C@]2(C)[C@H](CC[C@@H]3[C@H]4[C@H]5OC[C@@]4(CCC5(C)C)CC[C@]32C)[C@@]1(C)CCCN | 66.2%
52 | CN1CCN(CCOc2ccc(-c3cnc4c(-c5cccc(F)c5)cnn4c3)cc2)CC1 | 71.8%
53 | Cc1cc(N(CCNc2ccnc3cc(Cl)ccc23)Cc2ccco2)nc(Cl)n1 | 19.6%
54 | COc1ccc(CCN2C(=O)C(C)(C)SC2=S)cc1OC | 98.8%
55 | Cc1cc2nc3c4cc(O)ccc4n(CCN(C)C)c3nc2cc1C | 6.38% (active)
56 | CCCCC(=O)OC1CCCCC1C (stereo unspecified) | 105%
57 | COc1ccc2c(c1)c(-c1nc(-c3c[nH]c4ncccc34)cs1)cn2CCCN1CCCCC1 | 46.1%

Row | Compound | growth
58 | CC(=O)c1c(C)[nH]c(-c2nc3ccc(N4CCN(C)CC4)cc3[nH]2)c1-c1ccc(OCC2CCOCC2)cc1 | 63.4%
59 | Cc1nc([P+](c2ccccc2)(c2ccccc2)c2ccccc2)c(Sc2sc(-c3ccccc3)nc2[P+](c2ccccc2)(c2ccccc2)c2ccccc2)o1 | 19.7%
60 | NNC(=O)c1nc2ccccc2[nH]1 | 112%
61 | O=P(O)(c1ccccc1)c1ccccc1I | 109%
62 | COc1ccc(OC)c(-c2c(C#N)c(-c3ccco3)nc3c2c(-c2ccccc2)nn3-c2ccccc2)c1 | 102%
63 | CNC(=O)c1cc(Oc2ccc3nc(NC(=O)Nc4ccc(Cl)cc4)sc3c2)ccn1 | 53.2%
64 | Clc1cc(Cl)cc(Nc2ccc3c(OCCCN4CCOCC4)cccc3n2)c1 | 41.9%
65 | N#CC1=C(N)Oc2c(c(N)nn2-c2ccccc2)C1c1ccc(Cl)cc1Cl (stereo unspecified) | 105%
66 | CC(C)(C)c1ccc(OCCCCCCCN2CCNCC2)cc1 | 45.6%
67 | Cc1cc(Cl)nc(N(CCCNc2ccnc3cc(Cl)ccc23)Cc2ccco2)n1 | 46.2%
68 | CC1(C)NCCC[C@]2(C)[C@H]3CC[C@@H]4[C@H]5[C@H](C(=O)/C=C/c6ccccn6)CC[C@]5(CO)CC[C@@]4(C)[C@]3(C)CC[C@@H]12 | 67.7%
69 | NCCNc1nc(-c2ccccc2)nc2nc(-c3ccccc3)oc12 | 98.2%
70 | COc1cnc2c(c1)C(=O)c1c-2n(CCCNC(C)C)c(=O)c2cc([N+](=O)[O-])ccc12 | -58.4% (active)
71 | COc1cnc2c(c1)C(=O)c1c-2n(CCCNC2=NCCS2)c(=O)c2cc([N+](=O)[O-])ccc12 | -74.7% (active)
72 | CCC(c1ccc(OC)cc1)C(CC)c1ccc(O)c(CN2CCCCC2)c1 (stereo unspecified) | 86.6%
73 | COc1cc2nc(Cl)nc(Nc3cccc(C(=O)/C=C/c4ccccc4)c3)c2cc1OC | 87.7%
74 | CC1(C)C(=O)/C(=C\c2ccco2)C[C@]2(C)[C@H]3CC[C@@H]4[C@@H](C(=O)/C=C/c5ccco5)CC[C@@]4(C)[C@]3(C)CC[C@@H]12 | 75.2%
75 | CCCC1CCCCN1C(=O)OCC(C)C (stereo unspecified) | 104%
76 | Cc1ccc(-c2nn(Cc3cn(-c4cc(C)nc5ccccc45)nn3)c3ncnc(N)c23)cc1 | 47.8%
